Inconclusive results are not listed. Where a call stands in place of a potency, no number is given. Activity calls are given as the source filed them. The call rests on the fitted dose curve; in most records, active means well fitted cell-killing curve with a large enough effect; inconclusive means small, poorly fitted or top-dose-only effect; inactive means no such curve, though single readings can be large or run the other way.
Potency means the concentration at half of the fitted maximal effect.

This assay in a line: qHTS of pediatric cancer cell lines to identify multiple opportunities for drug repurposing: Primary screen for SJ-GBM2 cells (AID 1347091). Particulars: SJ-GBM2 viability, CellTiter-Glo luminescence, 48 h; series mostly up to 46 µM. From the text: Drug repurposing or repositioning has been offered as a strategy for drug development in oncology programs. This approach has special potential for childhood cancers and other rare or orphan diseases, where the expected return on new drug development has been a disincentive to pharmaceuticals.
In this project we exploit the poly-pharmacology of drugs to discover new indications via phenotypic screening of a panel of 19 well-characterized cell lines derived from solid tumors seen in children and adolescents. The goal is to identify approved drugs with previously unrecognized anticancer properties that has the potential to reveal new mechanisms and biological processes involved in carcinogenesis or drug resistance. We employed a titration-based paradigm (quantitative high-throughput screening or qHTS), where all compounds were tested at multiple concentrations for their effect on cell viability. Concentration-response curves (CRCs) were derived directly from the primary screen, and both potency and efficacy values were used to identify compounds with robust bioactivity profiles. We screened the NIH Chemical Genomics Center (NCGC) Pharmaceutical Collection (NPC) and Mechanism Interrogation Plate (MIPE) small molecule collections of approved and investigational compounds against these cell lines; and measured metabolically active cells after 48 hours of compound treatment as a proxy for cell viability.
Assay Submitter: Nathalia J. Martinez, National Center for Advancing Translational Sciences, National Institutes of Health, Rockville, MD, USA; email: natalia.martinez@nih.gov
[1] Shen, M et al. Quantitative high-throughput phenotypic screening of pediatric cancer cell lines identifies multiple opportunities for drug repurposing. Oncotarget 2017 Dec 19;9(4):4758-4772. PMID 29435139.
The cells were obtained from University of North Carolina (UNC), Pediatric Preclinical Testing Program (PPT), and Coriell Institute (CI).
qHTS cell viability assay:
Cells were assayed in growth media at a density of 500-1,000 cells/well. Five microliters of cells were dispensed into 1,536-well, white, solid-bottom, TC-treated plates (Greiner Bio One) using a multidrop dispenser and incubated at 37 degrees C, 5% CO2, under a humidified atmosphere for 5 hours. Twenty-three nanoliters of compounds and controls (neutral control DMSO or positive control bortezomib at final concentration of 2.3 µM) were subsequently transferred by Kalypsys pintool. For primary screens, the MIPE collection was tested at 11-point dilutions (final concentrations range from 0.78 nM to 46 µM) and the NPC collection at 8-point dilutions (final concentrations range from 0.59 nM to 46 µM). Compounds tested in follow-up screens were assayed at 11-point dilutions. Cells were incubated for 48 hours, followed by addition of 3 uL of CellTiter-Glo (Promega). After a 15 min incubation at room temperature, samples were analyzed for luminescence intensity using a ViewLux High-throughput CCD imager equipped with clear filters.
On the technique in general: Quantitative high-throughput screening tests each substance at several concentrations.
Take `C[C@]12CCC(=O)C=C1CC[C@@H]1[C@@H]2CC[C@]2(C)C(=O)CC[C@@H]12`: the Potency result is “inactive”.
The result for `Cc1ncsc1CCCl` reads “inactive”; that for `C[C@]12CCC(=O)C=C1CC[C@@H]1[C@H]3CC[C@](C)(O)[C@@]3(C)CC[C@@H]12`, 49 µM (active); that for `C[C@@H]1CC2=CC(=O)CC[C@@H]2[C@H]2CC[C@@]3(C)[C@@H](CC[C@]3(C)O)[C@@H]21`, “inactive”.
With `Oc1ccc(Cl)cc1` the entry was “inactive”; with `O=C1CN=C(c2ccccc2)c2cc([N+](=O)[O-])ccc2N1`, “inactive”.
With `C=C(C)[C@H]1CN[C@H](C(=O)O)[C@H]1CC(=O)O` the entry was “inactive”; with `C[C@](O)(CS(=O)(=O)c1ccc(F)cc1)C(=O)Nc1ccc(C#N)c(C(F)(F)F)c1`, 3.72 µM (active); with `c1ccc(CN2CCNCC2)cc1`, “inactive”.
For `CC(C)=CC1C(C(=O)OCN2C(=O)C3=C(CCCC3)C2=O)C1(C)C` (stereo not given), the Potency was 21.1 µM (active).
The result for `CC(=O)NC1CCSC1=O` (stereo not given) reads “inactive”; that for `CN1C(=O)CCS(=O)(=O)C1c1ccc(Cl)cc1` (stereo not given), “inactive”; that for `CCN(CC)CCc1c[nH]c2ccccc12`, “inactive”.
The result for `CN1C(=O)COc2c(C(=O)NC3CN4CCC3CC4)cc(Cl)cc21` (stereo not given) reads “inactive”; that for `CC(=O)C1CCOC1=O` (stereo not given), “inactive”; that for `O=C(O)CCCc1ccc(N(CCCl)CCCl)cc1`, 13.2 µM (active).
The result for `C[C@]12CC[C@H]3[C@@H](CC[C@@]45O[C@H]4C(O)=C(C#N)C[C@]35C)[C@H]1CC[C@H]2O` reads “inactive”; that for `CC(NC(C)(C)C)C(=O)c1cccc(Cl)c1` (stereo not given), “inactive”.
For the compound `CCC1(CC)C(=O)C=CNC1=O`, the Potency result is “inactive”.
`CC(C)(C)NCC(O)c1cc(Cl)c(N)c(C(F)(F)F)c1` (stereo not given): the Potency result is “inactive”.
With `CC(C)c1cccc(C(C)C)c1O` the entry was “inactive”.
On to `C[N+]1(CCF)[C@@H]2CC[C@H]1CC(OC(=O)C(O)(c1ccccc1)c1ccccc1)C2` (stereo not given in full), for which the Potency result is “inactive”.
With `C=CCC1([C@H](C)CCC)C(=O)NC(=O)NC1=O` the entry was “inactive”; with `O=c1[nH]c2ccccc2n1C1CCNCC1`, “inactive”.
`CCc1cc2c(s1)-n1c(C)nnc1CN=C2c1ccccc1Cl`: the Potency result is “inactive”.
With `COc1cc(CCN)cc(OC)c1OC` the entry was “inactive”; with `CCN[C@@H](C)Cc1ccccc1`, “inactive”; with `CN1CCC(O)(c2ccc(F)cc2)C(C(=O)c2ccc(F)cc2)C1` (stereo not given), “inactive”.
`COP(=S)(OC)Oc1ccc(SC)c(C)c1`: the Potency entry is “inactive”.
As to `NC(=O)c1cc([N+](=O)[O-])cc([N+](=O)[O-])c1`, the Potency entry is “inactive”.
With `O=C(O)c1ccc(=O)[nH]c1`, the Potency entry was “inactive”.
For `CC[N+]1(CC)CCC(OC(=O)C(O)(c2ccccc2)c2ccccc2)C1` (stereo not given), the Potency result was “inactive”.
The result for `CCCCC/C=C\C/C=C\C/C=C\C/C=C\CCCC(=O)NCC(=O)O` reads “inactive”.
With `CCN(CC)C(=O)[C@@H]1C=C2c3cccc4[nH]cc(c34)C[C@H]2N(C)C1` the entry was “inactive”.
The result for `O=C1OC(c2ccc(O)c(S(=O)(=O)O)c2)(c2ccc(O)c(S(=O)(=O)O)c2)c2c(Br)c(Br)c(Br)c(Br)c21` reads “inactive”; that for `C[C@]12CC[C@@H]3c4ccc(OC(=O)N(CCCl)CCCl)cc4CC[C@H]3[C@@H]1CC[C@@H]2OP(=O)(O)O`, 16.6 µM (active).
Consider `CCN[C@@H](C)Cc1cccc(C(F)(F)F)c1`, for which the Potency entry is “inactive”.
The result for `c1ccc(N2CCNCC2)cc1` reads “inactive”.
With `COc1cccc([C@@]2(O)CCCC[C@@H]2CN(C)C)c1` the entry was “inactive”; with `CC(C)(N)Cc1ccccc1Cl`, “inactive”.
